Laboratory results: PubChem BioAssay (NCI)
The panel holds about 83,000 compounds, 20% with a hit somewhere; the sample as a whole holds those more often.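 Method: cells in 96-well plates; compound added at one concentration; 48 h incubation; percent growth measured; values under 10 scored active.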 Values without a mark were called inactive. The source made the active and inactive calls.

Each compound was assayed on T-47D breast (assay: NCI-60 one-dose screen, 48 h (100 = growth as untreated, 0 = no growth, -100 = all killed)). Conditions: 10 µM.

Row | SMILES | growth
1 | O=C(O)c1ccc(-n2cc(CNc3ccc(Cl)cc3)c(-c3ccccc3)n2)cc1 | 89.4%
2 | Cc1ccc(C(=O)C2C(=O)C3CCC2C3)cc1 (configuration not stated) | 108%
3 | COc1cc2c(Nc3ccc(S(N)(=O)=O)cc3)ncnc2c(OC)c1OC | 97%
4 | CN1CCN(CC(=O)Nc2cccc(-n3cc(-c4ccncc4)c(-c4ccc(Cl)c(O)c4)n3)c2)CC1 | 61.3%
5 | O=[N+]([O-])c1cccc(/C=N/NC(=S)NC23CC4CC(CC(C4)C2)C3)c1 | 88.7%
6 | CN1CCN(c2cc3c(cc2F)c(=O)c(C(=O)O)cn3-c2ccc(F)cc2)CC1 | 99.9%
7 | O=C(CN1CCN(C(=O)c2ccccc2)CC1)Nc1ccccc1SCc1ccccc1 | 37.7%
8 | Clc1ccc2c(c1)C(N1CCNCC1)=Nc1ccccc1O2 | 35.2%
9 | CCOC(=O)c1cc(C(=O)c2cc(OC)c(OC)c(OC)c2)n2ncc3ccccc3c12 | 77.1%
10 | CC(=O)C1CCC2C3CC=C4CC(SC(=N)N)CCC4(C)C3CCC12C (configuration not stated) | 40.9%
11 | COc1cc2c(Nc3ccc(-c4ccc(N)cc4)cc3)ncnc2c(OC)c1OC | 83%
12 | C#C[C@]1(O)CCC2C3CCc4cc(OC5CCCC5)ccc4C3CC[C@@]21C (some centres not stated) | 84%
13 | Cc1cc(SC#N)cc(C(C)(C)C)c1O | 80%
14 | Cc1cc(CCNC=O)c(C)c2c1sc1ccccc12 | 92.8%
15 | CO[C@H]1CC(O[C@@H]2/C(C)=C/C[C@@H]3C[C@@H](C[C@]4(C=C[C@H](C)[C@@H](C5CCCCC5)O4)O3)OC(=O)[C@@H]3C=C(C)[C@@H](O)[C@H]4OC/C(=C\C=C\[C@@H]2C)[C@]43O)O[C@@H](C)C1O[C@H]1C[C@H](OC)[C@@H](O)[C@H](C)O1 (some centres not stated) | -51.2% (active)
16 | CCN(CC)c1ccc(/C=C2\SC(=O)C(Nc3nnc(-c4cccnc4SCc4ccccc4)o3)C2=O)cc1 (configuration not stated) | 50.3%
17 | O=C(N/N=C/c1ccc([N+](=O)[O-])cc1)c1ccccc1Nc1cccc(C(F)(F)F)c1 | 95.1%
18 | CC(=O)[C@H]1CC[C@]2(C)[C@@H]1CC[C@@H]1[C@@]3(C)CC(CCC#N)(CCC#N)C(=O)C(C)(C)[C@@H]3CC[C@]12C | 91.2%
19 | Cc1cc(CSc2ccccc2C(=O)N2CC=C(c3ccccc3)CC2)on1 | 75.5%

Row | SMILES | growth
20 | N#Cc1ccc(C(=O)CSc2nccc(Nc3ccc(C(=O)O)cc3)n2)cc1 | 110%
21 | COc1ccc2nc3cc(Cl)ccc3c(Nc3cc(CN4CCCC4)c(O)c(CN4CCCC4)c3)c2n1 | 13.1%
22 | O=C(N/N=C/c1ccc(Cl)cc1)c1ccc(Cc2n[nH]c(=O)c3cccnc23)cc1 | 99.4%
23 | O=S(=O)(Oc1ccc(-c2ccc3sccc3c2)cc1)c1ccc(F)cc1 | 96%
24 | CNC(=O)c1c(I)c(NC(C)=O)c(I)c(C(=O)O)c1I | 117%
25 | C/C(=N\O)c1ccc(NC(=O)CSc2nnc(-c3ccccc3)n2-c2ccccc2)cc1 | 79.6%
26 | COc1ccc(/C=C2/SC(=S)NC2=O)c(OC)c1OC | 63.2%
27 | C[C@]12CC[C@@H]3c4ccc(O)cc4CC[C@H]3[C@@H]1CC[C@@H]2NS(=O)(=O)c1ccc(C(F)(F)F)cc1 | 25%
28 | NS(=O)(=O)c1ccc(Br)cc1 | 84.7%
29 | CNS(=O)(=O)Oc1ccc(-c2ccc3occc3c2)cc1 | 89.1%
30 | COc1cc(-c2nn(-c3cccc(NC(=O)CCN4CCN(c5ccccc5)CC4)c3)cc2-c2ccncc2)ccc1Cl | 17.5%
31 | CCN(CC)CC(=O)N(CC)c1ccc(C)c(Cl)c1 | 90.3%
32 | Cc1cccc(N=Cc2ccccc2O)c1C | 106%
33 | CCCCC1(O)CCCCC1 | 91.5%
34 | COc1ccc(/C=C2\CCCC3=C2N=C2SC(C)=CN2C3c2ccc(OC)cc2)cc1 (configuration not stated) | 108%
35 | c1ccc(CSc2ncccc2-c2nnc(SCCN3CCOCC3)o2)cc1 | 101%
36 | C/C=C/C1=CN2C(=O)c3cc(OC4OC(C)C(NC)C(C)(O)C4O)c(C)c(O)c3N=C[C@@H]2C1 (some centres not stated) | -8.27% (active)
37 | C[C@]12CC[C@@H]3c4ccc(OS(=O)(=O)O)cc4CC[C@H]3[C@@H]1CC[C@@H]2NS(=O)(=O)c1ccc(-c2ccccc2)cc1 | 49.8%
